How the values were obtained:
Type in all cases: functional
[1] = system: Plasmodium falciparum; assay: GSK_TCMDC: Inhibition of Plasmodium falciparum 3D7 in whole red blood cells, using parasite LDH activity as an index of growth. Test compounds present at 2uM
[2] = system: Plasmodium falciparum; assay: GSK_TCMDC: Inhibition of Plasmodium falciparum Dd2 in whole red blood cells, using parasite LDH activity as an index of growth. Test compounds present at 2uM
[3] = system: HepG2; assay: GSK_TCMDC: Percent inhibition of human HepG2 cell line. Test compounds present at 10uM.

`OCCN1CCN(c2ccc(Nc3ccnc4cc5ccccc5cc34)cc2)CC1` gave an Inhibition [1] of 100%, an Inhibition [2] of 100% and an Inhibition [3] of 98%.

For `COc1ccc(NC(=O)NC2CCN(c3ccnc4cc(Cl)ccc34)C2)cc1.O=C(O)C(F)(F)F` (stereo not drawn), the Inhibition [1] was 100%, the Inhibition [2] was 69% and the Inhibition [3] was 10%.

`CS(=O)(=O)c1cccc(-c2cnc3[nH]cc(-c4ccc(CCC(=O)O)cc4)c3c2)c1` was tested, and the Inhibition [1] was 97%, the Inhibition [2] was 99% and the Inhibition [3] was 1%.

`CN(C)CC1CCCN1Cc1ccccc1-c1cnn(C)c(=O)c1Oc1ccc(F)cc1.O=C(O)C(F)(F)F` (stereo not drawn) was tested, and the Inhibition [1] was 91%, the Inhibition [2] was 19% and the Inhibition [3] was 29%.

Work on `O=C(O)C(F)(F)F.O=S(=O)(c1ccccc1)n1ccc2cc(Nc3ncnc4cc(C#C[C@H]5CCCN5)sc34)ccc21` yielded an Inhibition [1] of 85%, an Inhibition [2] of 56% and an Inhibition [3] of 50%.

Work on `NC(=O)c1c(Cl)nc2ccccc2c1Cl` yielded an Inhibition [1] of 91%, an Inhibition [2] of 0% and an Inhibition [3] of 2%.

With `CCCCn1c(=N)c(C(=O)NCc2cccnc2)cc2c(=O)n3cccc(C)c3nc21` the Inhibition [1] was 100%, the Inhibition [2] was 47% and the Inhibition [3] was 7%.

Molecule `CS(=O)(=O)CCNCc1cccc(-c2ccc3c(Nc4ccc(Oc5cccnc5)cc4)ccnc3c2)c1` has an Inhibition [1] of 100%, an Inhibition [2] of 99% and an Inhibition [3] of 27%.

Work on `CS(=O)(=O)CCNCc1cccc(-c2ccc3c(Nc4cc(O)c(Cl)cc4F)ccnc3c2)c1` yielded an Inhibition [1] of 100%, an Inhibition [2] of 100% and an Inhibition [3] of 9%.

Work on `Cl.NOCCCCOc1ccc(Cl)cc1` yielded an Inhibition [1] of 98%, an Inhibition [2] of 0% and an Inhibition [3] of 2%.

`CC(CCc1ccc(OCc2ccccc2)cc1)NCC(O)c1ccccc1` (stereo not drawn) gave an Inhibition [1] of 86%, an Inhibition [2] of 72% and an Inhibition [3] of 9%.
